Reference: PubChem BioAssay (NCATS)
Results filed as inconclusive are left out. Active and inactive are the calls of the source. Unless noted, calls come from the whole dose curve; as a rule, active = well fitted curve in either direction with a large enough effect (not every such curve was filed as active); inconclusive = small, poorly fitted or top-dose-only effect, or another doubt; inactive = flat fitted curve, though single readings scatter.

What was measured:
[1] = target: Lysosomal acid glucosylceramidase (Homo sapiens) (UniProt P04062); test: Glucocerebrosidase-p2 (AID 348; in the data active = potency below about 10 µM; note: potency is the fitted concentration of half-maximal effect); conditions: purified GBA, blue fluorogenic substrate, 40 min
Chain of Lysosomal acid glucosylceramidase (Homo sapiens) (P04062 whole entry, looked up): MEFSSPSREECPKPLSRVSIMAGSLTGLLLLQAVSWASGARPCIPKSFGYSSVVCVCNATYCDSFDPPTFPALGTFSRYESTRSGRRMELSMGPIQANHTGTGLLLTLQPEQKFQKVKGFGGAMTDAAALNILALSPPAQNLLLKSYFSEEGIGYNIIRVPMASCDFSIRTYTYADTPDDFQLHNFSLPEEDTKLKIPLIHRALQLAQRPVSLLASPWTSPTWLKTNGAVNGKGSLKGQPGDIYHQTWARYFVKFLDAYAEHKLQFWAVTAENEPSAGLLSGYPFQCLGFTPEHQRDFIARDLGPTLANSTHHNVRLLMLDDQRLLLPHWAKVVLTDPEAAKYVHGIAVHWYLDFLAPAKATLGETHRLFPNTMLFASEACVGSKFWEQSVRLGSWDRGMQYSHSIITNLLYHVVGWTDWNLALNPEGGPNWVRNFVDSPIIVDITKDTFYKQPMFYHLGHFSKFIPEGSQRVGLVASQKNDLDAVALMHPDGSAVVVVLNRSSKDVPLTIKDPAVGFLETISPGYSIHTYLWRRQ
In short: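 Compounds titrated from 0.6 nM upwards against 0.2 nM enzyme in pH 5.9 citric acid/KH2PO4, taurocholate, tween-20; blue fluorogenic substrate 80 uM, 40 min room temperature, stopped and read Ex 365/Em 440 for AC50.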

[2] = AP1 Signaling Pathway (AID 357); conditions: ME-180 AP-1-bla reporter, EGF-induced, beta-lactamase ratio, 5 h; at 7.69 µM (top of the series) unless noted;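 note: ME-180 reporter cells stimulated with EGF at its EC50 level; % is set by controls: 0 for no effect and ±100 for the full control effect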
In short: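 Beta-lactamase reporter under AP-1 response element, ME-180 background. Stimulus: EC50 EGF. Compound exposure 5 h, 37 °C. Detection: CCF4, 2.5 h RT, 460/530 nm. Values: AC50 from titration.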

[3] = Stat Signaling Pathway (AID 446); conditions: ME-180 SIE beta-lactamase reporter, IL-6 stimulated, 5 h; at 7.69 µM (top of the series) unless noted;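 note: ME-180 cervical cancer cells given 40 pM IL-6 alongside compound; SIE-controlled beta-lactamase reporter measured as 460/530 nm FRET emission ratio; % is set by controls: 0 for no effect and ±100 for the full control effect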
In short: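 ME-180 cells carrying a SIE-driven beta-lactamase reporter are stimulated with 40 pM IL-6 for 5 h at 37C in the presence of compound. The 460/530 nm FRET substrate ratio is read after 2.5 h at RT. Data are normalised to 300 pM IL-6 and to 125 nM JAK inhibitor controls.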

[4] = target: Glucocorticoid receptor (Homo sapiens) (UniProt P04150); test: GR-EFC Redistribution (AID 451; calls by dose curve; note: potency is the fitted concentration of half-maximal effect); conditions: CHO-K1 GR-EFC translocation, beta-gal luminescence, 2 h
Chain of Glucocorticoid receptor (Homo sapiens) (P04150 whole entry, looked up, the tested form may be a part): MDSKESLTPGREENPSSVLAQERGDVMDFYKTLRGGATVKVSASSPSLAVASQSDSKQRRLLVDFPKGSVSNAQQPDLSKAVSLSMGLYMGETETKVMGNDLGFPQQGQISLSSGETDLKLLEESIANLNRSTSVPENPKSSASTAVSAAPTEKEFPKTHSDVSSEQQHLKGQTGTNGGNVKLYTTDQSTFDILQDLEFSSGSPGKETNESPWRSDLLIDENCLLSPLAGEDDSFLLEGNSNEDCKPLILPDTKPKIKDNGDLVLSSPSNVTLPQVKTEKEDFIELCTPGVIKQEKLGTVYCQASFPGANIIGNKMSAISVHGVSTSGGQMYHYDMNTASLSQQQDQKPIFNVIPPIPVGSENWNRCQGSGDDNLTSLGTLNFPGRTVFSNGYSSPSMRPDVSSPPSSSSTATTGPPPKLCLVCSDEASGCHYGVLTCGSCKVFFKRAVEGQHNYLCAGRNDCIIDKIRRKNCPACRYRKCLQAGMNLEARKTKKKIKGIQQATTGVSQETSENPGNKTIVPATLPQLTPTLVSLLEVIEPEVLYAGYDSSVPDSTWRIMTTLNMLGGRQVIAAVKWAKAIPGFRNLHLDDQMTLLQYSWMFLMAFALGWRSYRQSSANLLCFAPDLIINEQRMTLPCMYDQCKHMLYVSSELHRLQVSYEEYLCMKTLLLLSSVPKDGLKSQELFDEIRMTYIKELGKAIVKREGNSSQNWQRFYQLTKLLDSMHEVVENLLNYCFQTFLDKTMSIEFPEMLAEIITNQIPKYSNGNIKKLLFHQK
In short: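 CHO-K1 cells stably expressing nuclear-localized β-gal enzyme acceptor and GR fused C-terminally to the enzyme donor fragment; ligand-driven nuclear translocation restores β-gal by complementation. Compounds titrated up to 46 uM final, 2 h at 37 °C; luminescence read.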

[5] = target: Mitogen-activated protein kinase 10 (Mus musculus) (UniProt Q61831); test: JNK3 AlphaScreen Assay (AID 530); conditions: JNK3 lysate, c-Jun phosphorylation; series mostly up to 57.1 µM;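 note: kinase came from lysate of stimulated human HepG2 cells; signal reports phosphorylation of biotinylated GST-cJun 1-79 at Ser73 with 10 µM ATP; % is set by controls: 0 for no effect and ±100 for the full control effect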
In short: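 JNK3 came from HepG2 lysates pre-activated with IL-1beta and TNF-alpha and phosphorylated biotinylated GST-cJun (1-79) at 10 uM ATP, pH 7.6, room temperature. Compounds were titrated. AlphaScreen signal used anti-phospho-cJun (Ser73) antibody.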

[6] = target: 3',5'-cyclic-AMP phosphodiesterase 4B (Homo sapiens) (UniProt Q07343); test: qHTS Assay for Inhibitors of PDE-IV (AID 607; active = well fitted activation curve with a large enough effect in the main read-out, with a control signal flat, not every such curve was filed as active; note: % of control where 0% means no effect); conditions: HEK293 ACTOne CNG channel cells, membrane potential fluorescence; series mostly up to 22.9 µM
Chain of 3',5'-cyclic-AMP phosphodiesterase 4B (Homo sapiens) (Q07343 whole entry, looked up): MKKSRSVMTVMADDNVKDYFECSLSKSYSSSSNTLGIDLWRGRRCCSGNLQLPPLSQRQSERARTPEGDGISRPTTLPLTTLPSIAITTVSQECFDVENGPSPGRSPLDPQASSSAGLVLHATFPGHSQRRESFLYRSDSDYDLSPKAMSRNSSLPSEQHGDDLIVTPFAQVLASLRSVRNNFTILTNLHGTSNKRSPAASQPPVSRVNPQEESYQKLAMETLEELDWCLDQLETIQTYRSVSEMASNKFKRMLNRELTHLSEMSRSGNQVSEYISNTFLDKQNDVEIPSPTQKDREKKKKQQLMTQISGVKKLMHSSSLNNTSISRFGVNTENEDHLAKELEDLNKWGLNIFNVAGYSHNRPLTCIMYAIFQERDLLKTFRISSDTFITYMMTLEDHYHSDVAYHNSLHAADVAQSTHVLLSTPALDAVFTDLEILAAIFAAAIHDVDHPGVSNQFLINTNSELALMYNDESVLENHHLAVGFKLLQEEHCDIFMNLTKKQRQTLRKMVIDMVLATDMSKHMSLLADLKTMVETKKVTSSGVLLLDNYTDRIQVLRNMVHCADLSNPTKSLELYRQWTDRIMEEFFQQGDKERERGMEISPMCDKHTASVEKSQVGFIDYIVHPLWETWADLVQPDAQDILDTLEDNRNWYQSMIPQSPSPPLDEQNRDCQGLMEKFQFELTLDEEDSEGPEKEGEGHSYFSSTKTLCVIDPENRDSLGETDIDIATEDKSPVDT
In short: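 HEK293 ACTOne cells with CNG channel (1000/well), endogenous PDE4; membrane potential dye, compounds up to 22.9 uM final. Fluorescence Ex 535/Em 590; RO 20-1724 (100 uM final) as reference.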

[7] = qHTS Assay for Lipid Storage Modulators (AID 1519; calls by dose curve); conditions: Drosophila S3 cells, BODIPY lipid droplet/cell ratio, laser cytometry, cells loaded with oleic acid; for activity change, negative = inhibition: at 57.5 µM (top of the series)
In short: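 Cells seeded at 5,000 per well were treated with compounds over a concentration series and loaded with oleic acid (400 uM, as added). Lipid droplet fluorescence (488 nm excitation, 500-530 nm channel) was read by laser-scanning cytometry and normalized to 20 uM Triacsin C.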

[8] = Primary qHTS for small molecule stabilizers of the endoplasmic reticulum resident proteome: Secreted ER Calcium Modulated Protein (SERCaMP) assay (AID 1508630; active = well fitted curve in the direction sought with a large enough effect; an effect the other way counts as inactive or inconclusive; note: % is set by controls: 0 for no effect and ±100 for the full control effect); conditions: SH-SY5Y GLuc-SERCaMP (Gaussia luciferase released on ER calcium loss) secretion, thapsigargin, luminescence; series mostly up to 38.4 µM
In short: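 GLuc-SERCaMP-expressing SH-SY5Y cells, pretreated 16 h with compound, are challenged with thapsigargin to empty ER calcium stores; after 4 h, coelenterazine is added directly to the medium and luminescence is imaged.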

[9] = target: Glucocorticoid receptor (Homo sapiens) (UniProt P04150); test: GR-GFP Redistribution (AID 450;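 active = compounds whose dose series gives a full or clear partial fitted curve of increased nuclear translocation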; note: potency is the fitted concentration of half-maximal effect); conditions: U2OS GR-GFP nuclear translocation, laser cytometry, 2 h
[10] = Confirmation and Secondary Assay for Modulators of Hemoglobin Beta Chain Splicing at IVS2 654 locus (AID 910; active = well fitted curve in the direction sought with a large enough effect; an effect the other way counts as inactive or inconclusive;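 note: per-well total GFP intensity by laser scanning cytometry after 2-day treatment; % of control where 0% means no effect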); conditions: HeLa EGFP-654 splicing reporter, GFP fluorescence, 48 h; series mostly up to 38.3 µM
In short: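 HeLa cells stably carrying EGFP interrupted by mutant beta-globin IVS2-654 intron (CMV-driven) were treated with compound for 2 days at 37C; corrected splicing was scored as total peak GFP intensity per well (488 nm excitation, 500-520 nm emission).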

[11] = Confirmation and Secondary Assay for Modulators of Hemoglobin Beta Chain Splicing at IVS2 705 locus (AID 930; active = well fitted curve in the direction sought with a large enough effect; an effect the other way counts as inactive or inconclusive;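 note: HeLa cells stably expressing the EGFP-705 splicing reporter; GFP fluorescence per well restored by corrected splicing of the IVS2-705 intron in EGFP; % of control where 0% means no effect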); conditions: HeLa EGFP-705 splicing reporter, GFP fluorescence, 48 h; series mostly up to 38.3 µM
In short: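 Secondary splice-site specificity test uses HeLa expressing CMV-driven EGFP interrupted by IVS2-705; cells were treated 2 days at 37C with 500 nM antisense PNA as positive control.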

[12] = target: Ubiquitin carboxyl-terminal hydrolase 1 (Homo sapiens) (UniProt O94782); test: Inhibitors of USP1/UAF1: Pilot qHTS (AID 504865; active = well fitted curve in the direction sought with a large enough effect; an effect the other way counts as inactive or inconclusive;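 note: rhodamine fluorescence freed from ubiquitin-rhodamine substrate followed over time; top concentration of the series differs between compounds; % is set by controls: 0 for no effect and ±100 for the full control effect; nearly all actives have a fitted effect of over 35% in size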); conditions: purified USP1/UAF1, Ub-rhodamine cleavage fluorescence; series mostly up to 54.9 µM
Chain of Ubiquitin carboxyl-terminal hydrolase 1 (Homo sapiens) (O94782 whole entry, looked up): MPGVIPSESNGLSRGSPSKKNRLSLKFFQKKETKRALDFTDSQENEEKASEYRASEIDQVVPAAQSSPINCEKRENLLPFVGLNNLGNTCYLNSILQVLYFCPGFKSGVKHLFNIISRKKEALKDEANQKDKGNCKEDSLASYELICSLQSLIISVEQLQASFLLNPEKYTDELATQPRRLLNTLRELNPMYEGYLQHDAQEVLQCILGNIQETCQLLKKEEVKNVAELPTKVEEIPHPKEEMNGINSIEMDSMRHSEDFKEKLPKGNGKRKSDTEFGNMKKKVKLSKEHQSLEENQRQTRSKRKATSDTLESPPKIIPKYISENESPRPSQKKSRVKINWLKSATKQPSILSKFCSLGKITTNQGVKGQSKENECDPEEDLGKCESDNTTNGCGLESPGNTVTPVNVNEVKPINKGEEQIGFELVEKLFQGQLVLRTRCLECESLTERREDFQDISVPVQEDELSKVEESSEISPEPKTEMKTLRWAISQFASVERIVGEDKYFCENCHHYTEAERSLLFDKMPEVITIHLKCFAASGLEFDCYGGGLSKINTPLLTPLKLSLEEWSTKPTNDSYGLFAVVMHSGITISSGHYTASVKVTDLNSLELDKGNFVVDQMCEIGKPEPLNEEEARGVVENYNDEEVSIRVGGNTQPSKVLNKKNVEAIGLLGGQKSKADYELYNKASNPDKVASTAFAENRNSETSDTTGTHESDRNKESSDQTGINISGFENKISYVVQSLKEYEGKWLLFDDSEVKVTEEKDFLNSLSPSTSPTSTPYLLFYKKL
In short: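 Kinetic fluorescence assay: 1nM USP1/UAF1, 15 min compound preincubation, then 150nM Ub-Rho; 480/540 nm.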

[13] = NFAT Signaling Pathway (AID 444); conditions: Jurkat NFAT-bla M1, carbachol, beta-lactamase ratio, 5 h; at 7.69 µM (top of the series) unless noted
In short: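 Jurkat cells carrying an NFAT-driven β-lactamase reporter and co-transfected muscarinic M1 receptor were treated with compound plus carbachol (1 uM final, an EC50 level) for 5 h at 37 °C. CCF4 loading followed for 1 h at RT; 460/530 nm ratio gave %activity.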

[14] = measured here: cell count channel max response
[15] = measured here: lipid channel max response

Row | Structure (SMILES) | Potency [1] | activity change, negative = inhibition [2] | activity, negative = inhibition [3] | Potency [4] | Potency [5] | Potency [6] | activity change, negative = inhibition [7] | max response [7, 14] | max response [7, 15] | outcome [8] | Potency [9] | Potency [10] | outcome [11] | Potency [12] | activity change, negative = inhibition [13]
1 | COC(=O)N1CCC2(CCN(Cc3ccc(C#N)cc3)CC2)CC1 | > 11.4 µM (inactive) | -12.5% (inactive) | 21.3% (inactive) | > 46 µM (inactive) | inactive | inactive | 6.51% (inactive) | 5.74% | 14.3% | inactive |  |  |  |  | 
2 | CN1CC[C@@]2(CCCN(S(=O)(=O)c3ccccc3)C2)C1 | > 11.4 µM (inactive) | -25.8% (inactive) | 3.36% (inactive) | > 46 µM (inactive) | inactive | inactive | 5.6% (inactive) | 6.91% | 16.3% | inactive |  |  |  |  | 
3 | COCC(=O)N1CCC2(CCCN(C(c3ccccc3)c3ccccc3)C2)CC1 | > 11.4 µM (inactive) | -6.37% (inactive) | 16.7% (inactive) | > 46 µM (inactive) | inactive | inactive | -0.272% (inactive) | 15.7% | 20.6% | inactive |  |  |  |  | 
4 | CC(C)CN1CCC2(CC1)CCN(C(=O)c1ccco1)CC2 | > 11.4 µM (inactive) | 10.1% (inactive) | -2.71% (inactive) | > 46 µM (inactive) | inactive | inactive | -0.991% (inactive) | -0.576% | 1.45% | inactive |  |  |  |  | 
5 | COc1ccc2[nH]cc(CCNc3nc(-c4cccc(NS(C)(=O)=O)c4)nc4ccccc34)c2c1 | > 11.4 µM (inactive) | -29.4% (inactive) | -28.4% (inactive) | > 46 µM (inactive) | inactive | inactive | 8.36% (inactive) | -14.6% | -4.03% | inactive | > 46 µM (inactive) | inactive | inactive | inactive | 
6 | COCC(=O)N1CCC[C@@]2(CCN(c3ccncc3)C2)C1 | > 11.4 µM (inactive) | -10.7% (inactive) | 5.19% (inactive) | > 46 µM (inactive) | inactive | inactive | 1.37% (inactive) | -0.218% | 3.63% | inactive |  |  |  |  | 
7 | COc1ccccc1CN1CC2(CCN(C(=O)c3cc(C(F)(F)F)cc(C(F)(F)F)c3)CC2)C1 | > 11.4 µM (inactive) | 1.43% (inactive) | 3.93% (inactive) | > 46 µM (inactive) | inactive |  | -1.27% (inactive) | 11.2% | 10.9% | inactive |  |  |  |  | 
8 | N#Cc1ccc(CN2CCC3(CC2)CCN(C(=O)c2ccco2)CC3)cc1 | > 11.4 µM (inactive) | -11.2% (inactive) | -4.42% (inactive) | > 46 µM (inactive) | inactive | inactive | 1.05% (inactive) | 20.4% | 24% | inactive |  |  |  |  | 
9 | COc1ccc(C(=O)N2CCC3(CC2)CN(c2ccc(-c4ccccc4)cc2)C3)cc1 | > 11.4 µM (inactive) | -5.62% (inactive) |  | > 46 µM (inactive) | inactive | inactive | -3.67% (inactive) | 9.2% | 7.61% | inactive |  |  |  |  | -9.07% (inactive)
10 | N#Cc1ccc(CN2CCC3(CCNCC3)CC2)cc1 | > 11.4 µM (inactive) | 1.45% (inactive) | 2.48% (inactive) | > 46 µM (inactive) | inactive | inactive | 1.87% (inactive) | 9.11% | 14.9% | inactive |  |  |  |  | 
11 | N#Cc1ccc(CN2CC[C@@]3(CCCN(C(=O)c4cnccn4)C3)C2)cc1 | > 11.4 µM (inactive) | -8.73% (inactive) |  | > 46 µM (inactive) | inactive | inactive | 2.06% (inactive) | 12.2% | 18.2% | inactive |  |  |  |  | 1.72% (inactive)
12 | CC(=O)N1CCC[C@@]2(CCN(Cc3ccc(C#N)cc3)C2)C1 | > 11.4 µM (inactive) | -11.7% (inactive) |  | > 46 µM (inactive) | inactive | inactive | 2.62% (inactive) | 7.32% | 8.41% | inactive |  |  |  |  | 2.49% (inactive)
13 | N#Cc1cccc(NC(=O)N2CC3(CCN(C(=O)c4ccco4)CC3)C2)c1 | > 11.4 µM (inactive) | -10.9% (inactive) | 19.7% (inactive) | > 46 µM (inactive) | inactive | inactive | 4.67% (inactive) | 3.49% | 11.7% | inactive |  |  |  |  | 
14 | COCC(=O)N1CCC2(CCCN(Cc3ccccc3OC)C2)CC1 | > 11.4 µM (inactive) | -2.02% (inactive) | 10.7% (inactive) | > 46 µM (inactive) | inactive | inactive | -6.35% (inactive) | 2.52% | 0.269% | inactive |  |  |  |  | 
15 | Cn1cccc1C(=O)N1CCC2(CC1)CCN(c1ccncc1)CC2 | > 11.4 µM (inactive) | -0.611% (inactive) | 6.85% (inactive) | > 46 µM (inactive) | inactive | inactive | 1.02% (inactive) | -0.0216% | 2.95% | inactive |  |  |  |  | 
16 | O=C(c1cc(C(F)(F)F)cc(C(F)(F)F)c1)N1CCC2(CCN(Cc3ccncc3)CC2)CC1 | > 11.4 µM (inactive) | -22.8% (inactive) | 6.58% (inactive) | > 46 µM (inactive) | inactive | inactive | 3.65% (inactive) | 7.35% | 10.5% | inactive |  |  |  |  | 
